# According to PubChem BioAssay (Tox21):
# Records with an inconclusive call do not appear. Calls of active or inactive are those of the source. The call rests on the fitted dose curve; in most records, active means well fitted activation curve with a large enough effect in the signal ratio in the repeat runs (not every such curve was filed as active); inconclusive means weak or mixed curves; inactive means flat fitted curve, though single readings scatter; the % refers to the signal ratio.
# Experiment: qHTS assay to identify small molecule agonists of the TGF-beta/Smad signaling pathway (AID 1346859)
# Settings: SBE-bla HEK293T, TGF-beta/Smad beta-lactamase reporter, 5 h; series mostly up to 76.8 µM; activation: at the top concentration
# Source text: U.S. Tox21 Program National Center for Advancing Translational Sciences [NCATS] NIH Chemical Genomics Center [NCGC] U.S. Environmental Protection Agency [EPA] National Institutes of Environmental Health Sciences [NIEHS] National Toxicology Program [NTP] U.S. Food and Drug Administration [FDA] Tox21 Assay Overview: Transforming growth factor beta (TGF-beta) superfamily consists of a large number of structurally related dimeric proteins that act as hormones or local mediators in regulating a wide range of biological functions. This superfamily includes TGF-betas themselves, the bone morphogenetic proteins (BMPs) and the activins. These ligands induce oligomerization of serine/threonine receptor kinases and phosphorylate the cytoplasmic signaling molecules of Smad protein family. CellSensor SBE-bla HEK 293T cell line (Life Technologies, Carlsbad, CA), responsive to TGF-beta was used to screen Tox21 10K compound library for identification of agonists/antagonists of the Smad signaling pathway. This cell line contains a beta-lactamase reporter gene under control of the Smad binding element (SBE) stably integrated into HEK 293T cells.
# Tox21 Assay Protocol Summary: SBE-bla HEK 293T cells were dispensed at 4,000/well in 6 uL of assay medium into black wall/clear-bottom 1536-well plates using a Multidrop Combi (ThermoFisher Scientific, Waltham, MA) dispenser. After the assay plates were incubated at 37 C and 5% CO2 for an overnight, 23 nL of compounds dissolved in DMSO, positive controls or DMSO only was transferred to the assay plate by a Pintool station (Kalypsys, San Diego, CA). The assay plates were incubated at 37 C and 5% CO2 for 5 hr. One uL of LiveBLAzer B/G FRET substrate (Life Technologies) was added using a Flying Reagent Dispenser (Aurora Discovery, San Diego, CA) and the plates were incubated at room temperature for 2 hr. Fluorescence intensity (405 nm excitation, 460 nm and 530 nm emissions) was measured using an Envision plate reader (PerkinElmer, Shelton, CT).
# On the % scale 0 is the no-effect control and ±100 the full control effect.
SMILES,activation,outcome
ClC(Cl)(Cl)Cl,1.17% (inactive),
O=P(O)(O)CN(CP(=O)(O)O)CP(=O)(O)O,,inactive
CN=CNc1ccc(C)cc1C,1.26% (inactive),
CCc1cc(OC)c(C[C@H](C)N)cc1OC,-0.0914% (inactive),
C=CCCC#N,-1.86% (inactive),
O=c1[nH]c2ccccc2n1C1CCNCC1,-1.71% [at 35.3 µM] (inactive),
CCCOc1nn(C(=O)NS(=O)(=O)c2ccccc2C(=O)OC)c(=O)n1C,0.991% (inactive),
NCCOS(=O)(=O)O,-1.04% (inactive),
ClC1=C(Cl)C2(Cl)C(CBr)CC1(Cl)C2(Cl)Cl (stereo not given),,inactive
O=C1CCCCC1Cl (stereo not given),-0.192% (inactive),
O=c1[nH]c2ccccc2o1,2.83% (inactive),
CCN[C@@H](C)Cc1cccc(C(F)(F)F)c1,-0.109% [at 35.3 µM] (inactive),
C[C@H](CN1CCOCC1)C(C(=O)N1CCCC1)(c1ccccc1)c1ccccc1,-2.68% (inactive),
CCOC1Oc2ccc(OS(C)(=O)=O)cc2C1(C)C (stereo not given),2.93% (inactive),
Nc1c(Cl)c(F)nc(OCC(=O)O)c1Cl,-4.33% (inactive),
CC(C)[C@]12CC(=O)[C@H](C)[C@H]1C2,1.07% (inactive),
COP(=O)(O)OC,-0.0445% (inactive),
OP(O)c1ccccc1,0.8% (inactive),
O=C(O)C(Cl)Br (stereo not given),-1.87% (inactive),
CC(C)(C)NC[C@H](O)c1ccc(O)cc1Cl,3.93% [at 35.3 µM] (inactive),

SMILES,activation,outcome
Cn1c(N)nc2c3cccnc3ccc21,-0.241% (inactive),
CC(C)N(Cc1ccccc1)C(=O)C(C)(C)C,0.0389% (inactive),
CNC(=O)Oc1ccccc1C(C)C,-0.933% (inactive),
CCN(CC)C1CCCCC1,0.421% (inactive),
CC(=NC#N)N(C)Cc1ccc(Cl)nc1,0.462% (inactive),
CCC(C(N)=O)N1CCCC1=O (stereo not given),-4.17% [at 35.3 µM] (inactive),
CON(C)C(=O)Nc1ccc(Br)cc1,0.0119% (inactive),
COC(=O)c1ccccc1CS(=O)(=O)NC(=O)Nc1nc(OC)cc(OC)n1,-0.512% (inactive),
[P]#[In],-0.682% (inactive),
CCOP(=S)(OCC)SCCl,3.34% (inactive),
CC(C)(C)C(=O)Cl,0.634% (inactive),
NNCc1ccccc1,1.51% (inactive),
O=C(Cl)c1ccccc1,0.57% (inactive),
CC(C)[N+](C)(CCC(C(N)=O)(c1ccccc1)c1ccccc1)C(C)C,-1.2% [at 35.3 µM] (inactive),
O=C(O)C(Br)(Br)Br,2.64% (inactive),
C[C@]12C=CC(=O)C=C1CC[C@@H]1[C@@H]2CC[C@@]2(C)[C@H]1CC[C@]2(C)O,-5.74% [at 35.3 µM] (inactive),
CCN(CCO)CCO,2.86% (inactive),
Clc1ccc(C(Cl)(Cl)Cl)cn1,0.089% (inactive),
CN(C)CCN(C)C,1.1% (inactive),
CCOc1cc(OP(=S)(OC)OC)nc(CC)n1,-0.593% (inactive),
